Experimental data as given in PubChem BioAssay (NCATS).
Inconclusive results are not listed. Active and inactive are the calls of the source. Calls come from the whole dose curve; tested in HEK293 reporter line.

Experiment: qHTS for Inhibitors of the Functional Ribonucleoprotein Complex (vRNP) of Lassa (LASV) Arenavirus: LASV Primary Screen - GLuc reporter signal (AID 1347082); note: nearly all actives have a fitted effect of over 60% in size
Conditions: LASV minigenome vRNP, Gaussia luciferase reporter; series mostly up to 57.5 µM; activity change, negative = inhibition: at the top concentration
% is set by controls: 0 for no effect and ±100 for the full control effect; potency is the fitted concentration of half-maximal effect.

| SMILES | activity change, negative = inhibition | Potency |
| --- | --- | --- |
| O=C(CCBr)N1CCN(C(=O)CCBr)CC1 | 18.4% (inactive) | – |
| c1ccc2sc(SN3CCOCC3)nc2c1 | 0.848% (inactive) | – |
| CCCCCCCCCCC[C@@H](C[C@@H]1OC(=O)[C@H]1CCCCCC)OC(=O)[C@H](CC(C)C)NC=O | -2.47% (inactive) | – |
| Cc1c(I)c(=O)n(-c2ccccc2)n1C | 0.0571% (inactive) | – |
| CN(C)c1ccc2nc3ccc(=[N+](C)C)cc-3sc2c1 | – | 9.68 µM (active) |
| N#CCC(=O)NN | 1.46% (inactive) | – |
| CC(C)(CO)[C@@H](O)C(=O)NCCCO | -5.49% (inactive) | – |
| Nc1ccn([C@@H]2CS[C@H](CO)O2)c(=O)n1 | 6.89% [at 115 µM] (inactive) | – |
| Cc1nc([N+](=O)[O-])cn1-c1ccc([N+](=O)[O-])cc1 | 6.2% (inactive) | – |
| C[N+](C)(C)CCOC(N)=O | – | inactive |
| CCCCCCCN(CC)CCCC(O)c1ccc(NS(C)(=O)=O)cc1 (centres undefined) | -9.26% (inactive) | – |
| O=C(O)Cn1cnnn1 | 1.46% (inactive) | – |
| CC(C)(C)CC(C)(C)c1ccc(O)c(-n2nc3ccccc3n2)c1 | 5.07% (inactive) | – |
| COC(=O)c1ccccc1C(=O)c1ccc(OCCN2CCCCC2)cc1 | 10.7% (inactive) | – |
| CC(=O)[C@H]1CC[C@H]2[C@@H]3C[C@H](C)C4=CC(=O)CC[C@]4(C)[C@H]3[C@@H](O)C[C@]12C | 20.7% (inactive) | – |
| O=C(O)c1ccccc1Nc1cccc(C(F)(F)F)c1 | 0.971% (inactive) | – |
| NC(=O)NS(=O)(=O)c1ccc(Cl)cc1 | -3.4% (inactive) | – |
| CC1CCN(CCCC(=O)c2ccc(F)cc2)CC1 | 9.44% (inactive) | – |
| CC(C(=O)O)c1ccc(C(=O)c2ccccc2)s1 (centres undefined) | 0.834% (inactive) | – |
| CCCCC(O)/C=C(C)/C=C/C=C/C(=O)N1CCCC1=O (centres undefined) | 3.86% (inactive) | – |

| SMILES | activity change, negative = inhibition | Potency |
| --- | --- | --- |
| NC(=O)N[C@@H](CCC(=O)O)C(=O)O | 2.56% (inactive) | – |
| CNCC(O)c1ccc(O)c(O)c1 (centres undefined) | – | inactive |
| Cc1ccnc(NS(=O)(=O)c2ccc(N)cc2)n1 | -3.01% (inactive) | – |
| CCO/C([O-])=N/c1c[n+](N2CCOCC2)no1 | – | inactive |
| COc1ccc2cc1Oc1cc3c(cc1OC)CC[N+](C)(C)[C@H]3Cc1ccc(cc1)Oc1c(OC)c(OC)cc3c1[C@@H](C2)[N+](C)(C)CC3 | -2.29% (inactive) | – |
| CCCCCCCC/C=C\CCCCCCCC(=O)NCc1ccc(O)c(OC)c1 | -29.7% (inactive) | – |
| COc1cc(/C=C/C(=O)O[C@H]2CC[C@]34C[C@]35CC[C@]3(C)[C@@H]([C@H](C)CCC=C(C)C)CC[C@@]3(C)[C@@H]5CC[C@H]4C2(C)C)ccc1O | -1.49% (inactive) | – |
| O=C(O)CCCCCCCC(=O)O | – | inactive |
| CCN[C@H]1CN(CCCOC)S(=O)(=O)c2sc(S(N)(=O)=O)cc21 | 1.73% (inactive) | – |
| NCC(=O)CCC(=O)O | 0.164% (inactive) | – |
| O=S(=O)(O)c1cc(I)c(O)c2ncccc12 | 2.84% (inactive) | – |
| O=C(O)c1[nH]n(-c2ccc(S(=O)(=O)O)cc2)c(=O)c1N=Nc1ccc(S(=O)(=O)O)cc1 | -1.46% (inactive) | – |
| COc1ccc2nc(SCc3ncc(C)c(OC)c3C)[nH]c2c1 | -3.08% (inactive) | – |
| COc1cccc(OC)c1C(=O)N[C@@H]1C(=O)N2[C@@H]1SC(C)(C)[C@@H]2C(=O)O | -1.59% (inactive) | – |
| Cc1nc2ccc(CN(C)c3ccc(C(=O)N[C@@H](CCC(=O)O)C(=O)O)s3)cc2c(=O)[nH]1 | -7.24% (inactive) | – |
| Cc1ncc([N+](=O)[O-])n1CC(C)O (centres undefined) | 1.9% (inactive) | – |
| Nc1ncnc2c1ncn2[C@@H]1O[C@H](CO)[C@@H](O)[C@H]1O | – | inactive |
| Clc1cccc(C(c2ccc3nc[nH]c3c2)n2ccnc2)c1 (centres undefined) | -8.89% (inactive) | – |
| Cc1onc(-c2ccccc2)c1C(=O)Cl | 3.9% (inactive) | – |
